Assay outcomes: PubChem BioAssay, several laboratories
GDH-TPI counter: GDH-TPI coupled enzyme inhibition counter-screen | GDH-TPI coupled enzyme counterscreen, NADH absorbance | inhibition, % at 4.8 µM | 1.2% of 360,000 active | AID 588335; in the data active = inhibition above about 30%;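 note: 0% = DMSO wells and 100% = wells lacking the enzyme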
Mtb UGM inh: Mtb UDP-galactopyranose mutase inhibition. P9WIQ1. purified UGM, fluorescence polarization probe displacement. inhibition, % at 10 µM. 0.06% of 320,000 active; in the data active = inhibition above about 10%, passing the limit was not always enough
Target sequence (P9WIQ1 whole entry, looked up): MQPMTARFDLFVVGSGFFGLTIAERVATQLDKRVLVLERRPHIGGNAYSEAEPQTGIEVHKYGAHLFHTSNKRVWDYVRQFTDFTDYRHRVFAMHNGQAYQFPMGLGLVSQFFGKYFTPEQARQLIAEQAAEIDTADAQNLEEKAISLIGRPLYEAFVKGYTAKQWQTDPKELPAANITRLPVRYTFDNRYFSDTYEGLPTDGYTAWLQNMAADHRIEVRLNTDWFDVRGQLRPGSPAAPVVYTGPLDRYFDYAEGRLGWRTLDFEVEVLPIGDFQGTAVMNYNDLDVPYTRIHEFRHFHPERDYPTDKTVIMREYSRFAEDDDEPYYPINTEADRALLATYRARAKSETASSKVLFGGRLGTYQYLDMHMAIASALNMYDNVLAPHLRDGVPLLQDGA
Mtb betalactam: beta-lactam sensitization of Mtb H37Rv | inhibition, % at 25 µM | 0.27% of 330,000 active | AID 434955 | M. tuberculosis H37Rv growth with meropenem, percent inhibition;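 note: growth measured after seven days incubation then overnight dye step; 0% = bacteria only wells and 100% = bacteria with antibiotic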
Mtb FBA inh: inhibitors of M. tuberculosis fructose-bisphosphate aldolase. P9WQA3. purified M. tuberculosis FBA, fluorescence read-out. inhibition, % at 1 µM. 2.3% of 360,000 active. AID 588726; in the data active = inhibition above about 27%;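 note: 0% = vehicle and 100% = reference inhibitor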
RecA splice inh: blocks M. tuberculosis RecA intein splicing; P9WHJ3; cell-free RecA intein splicing, fluorescence; inhibition, % (test concentration not listed); 0.75% of 290,000 active; AID 2221; in the data active = inhibition above about 30%;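 note: 0% = vehicle wells and 100% = reference inhibitor control wells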
Rv3671c protease: inhibits the M. tuberculosis serine protease Rv3671c. 0.048% of 320,000 active. inhibition, % at 5.96 µM. P9WHR9; in the data active = inhibition above about 38%;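 note: extracellular domain of Rv3671c used as enzyme; 0% = enzyme with DMSO and 100% = no enzyme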
GFP chromo cs: counter-screen: blocks GFP chromophore formation | EC50, µM | shares compounds with RecA splice inh | 83% of 2,100 active | cell-free GFP chromophore formation, fluorescence | AID 434968
An asterisk follows results filed as active; i = inactive; · = no result shown. Compounds with a hit are over-represented: about 4% of the library has one in this group of screens. Unless noted, the rule behind the calls is not given here.

SMILES	GDH-TPI counter	Mtb UGM inh	Mtb betalactam	Mtb FBA inh	RecA splice inh	Rv3671c protease	GFP chromo cs
CN(Cc1ccccc1)C(=O)c1cccc(NC(=O)Cc2ccc(NC(=O)C3CCCN(C(=O)C4CCC4)C3)cc2)c1 (stereo unspecified)	5	·	·	0	·	·	·
Cc1oc2c(c(C)cc3oc(=O)c(CC(=O)N[C@H](C(=O)O)C(C)C)c(C)c32)c1C	4	3	-1	21	-8	·	·
C=CCNC(=O)CSc1nc2sc3c(c2c(=O)n1CCC)CCC3	3	-1	2	0	1	9	·
Brc1ccc(CNc2ccc3ncccc3c2)cc1	-7	1	86	11	39*	·	>38
CCC1=Nc2cc(C(=O)NCCCN3CCOCC3)ccc2Sc2ccccc21	-6	-1	-1	1	-1	-7	·
CC(=O)Nc1ccc(-c2ccnc3c2CC(C)(C(=O)NCCC(F)(F)F)O3)cc1 (stereo unspecified)	-4	·	·	7	·	·	·
CCOc1ccc(C(=O)C2CCN(C(=O)c3ccc([N+](=O)[O-])cc3)CC2)cc1	-9	0	-7	-1	1	0	·
COc1ccc(/C=C/C(=O)c2ccncc2)c2ccccc12	3	-1	82	-8	57*	-11	23*
COC(=O)C[C@@H]1C[C@H]2c3cc(NC(=O)Nc4ccccc4F)ccc3O[C@H]2[C@H](CO)O1	4	·	·	0	·	·	·
O=C(CN1C(=O)NC2(CCCCCC2)C1=O)Nc1ccc(OC(F)(F)F)cc1	-3	·	·	3	·	·	·
C#CCOC(=O)c1ccccc1C(=O)n1nnc2ccccc21	4	1	31	3	51*	-2	35*
COC(=O)C1=C(C)NC(=S)NC1c1ccc(OC(=O)c2ccco2)cc1 (stereo unspecified)	3	-1	-7	2	31*	13	>38
Cc1ccccc1NC(=O)C(=Cc1ccc(C(=O)O)cc1)C(=O)Nc1ccccc1C	-1	·	·	-5	68*	·	16*
CC(C)CC1C(C#N)=C(N)Oc2n[nH]c(-c3ccccc3)c21 (stereo unspecified)	4	3	17	-5	82*	-7	13*
CCOC(=O)c1nnc(-c2ccccc2)nc1Sc1c(Cl)cccc1Cl	4	-3	5	3	54*	3	38*
CC(=O)Oc1c(Br)cc(N(C(C)=O)S(=O)(=O)c2ccccc2)c2ccccc12	17	1	-1	1	37*	-59	5.3*
O=C(Sc1nnc(-c2ccccc2)o1)N1c2ccccc2Sc2ccccc21	-10	1	91	-2	57*	0	0.92*
CC(=O)Nc1nc2n(n1)C(c1ccc(F)cc1)C=C(c1ccccc1)N2 (stereo unspecified)	13	-3	7	17	i	1	·
Cc1ccc(NC(=O)c2cccc(S(=O)(=O)N3CCN(c4ccccc4)CC3)c2)nc1	2	·	-10	2	3	-10	·
CCc1nc2ccc(C(=O)N3CCCCC3)cn2c1N(C)CCCc1ccccc1	6	·	·	-3	·	·	·
COc1ccccc1NC(=O)CCCCCN1C(=O)c2cccc3cccc(c23)C1=O	9	5	-2	2	·	-13	·
O=C(CN1C(=O)CSc2ncccc21)Nc1ccccc1F	7	1	1	-3	0	-6	·
CCc1nnc(NC(=O)c2nc(S(=O)(=O)Cc3ccc(C)cc3)ncc2Cl)s1	8	-2	-1	-2	76*	5	20*
CC(=O)Oc1ccccc1C(=O)Oc1ccccc1C(=O)O	18	-1	3	9	·	2	·
O=C(CCl)Oc1ccc2occ(C(=O)c3cccs3)c2c1	3	2	-13	-5	32*	-10	25*
SMILES	GDH-TPI counter	Mtb UGM inh	Mtb betalactam	Mtb FBA inh	RecA splice inh	Rv3671c protease	GFP chromo cs
O=C(NC1CCCCC1)C(c1cccnc1)N(C(=O)CCl)c1ccc(F)cc1 (stereo unspecified)	-1	-1	59	0	73*	-11	11*
CCOc1ccc(/C=N/NC(=S)NC2CC3CC2C2C=CCC32)cc1 (stereo unspecified)	6	2	0	4	3	7	·
Cc1ccnc(NC(=O)CSc2nnc3c(n2)[nH]c2ccccc23)c1	·	·	5	·	0	-5	·
CC1(C)Nc2ccc(O)cc2-c2c1ssc2=S	3	1	42	-4	93*	0	2.4*
CSc1ncc(Cl)c(C(=O)Nc2nnc(SC/C=C/c3ccccc3)s2)n1	15	0	17	-1	-2	-8	·
Cn1c(SCC(=O)NCC2CCCO2)ncc(C(=O)Nc2ccccc2)c1=O (stereo unspecified)	17	-1	70	1	46*	-2	>38
COC(=O)C1CN(C#N)N(c2ccc(Cl)cc2)C12c1ccccc1-c1ccccc12 (stereo unspecified)	5	-2	75	-1	44*	2	9.8*
Cc1cc(C)n2nc(N)nc2n1	5	·	·	1	·	·	·
Nc1ccc2nc(-c3cccc(-c4nc5ccc(N)cc5[nH]4)c3)[nH]c2c1	27	-1	-9	0	10	25	·
COC1OC2COC(c3ccccc3)OC2C2OC(c3ccccc3)OC12 (stereo unspecified)	3	·	·	7	·	·	·
O=C(Nc1nc2cc3c(cc2s1)OCO3)C1CC1	4	-1	-4	2	0	3	·
COCCN(C(=O)C1CC(=O)N(Cc2ccccc2)C1)c1nc(-c2ccc([N+](=O)[O-])cc2)cs1 (stereo unspecified)	4	2	99	1	·	-12	·
CN1CCN(Cc2cn3cccnc3n2)CC1	3	-2	-2	4	-1	4	·
COc1ccc(C(=O)NCCc2nnc3ccc(SCC(=O)NCCc4ccc(OC)c(OC)c4)nn23)cc1	10	1	2	0	2	1	·
Cc1[nH]n(-c2ccccc2)c(=O)c1C(C[N+](=O)[O-])c1ccccc1Cl (stereo unspecified)	-2	-2	98	0	75*	-18	15*
ONc1cccnc1-n1nc(C(F)(F)F)cc1C(F)(F)F	·	3	2	·	82*	-8	>38
Cc1[nH]n(-c2ccccc2)c(=O)c1C(C[N+](=O)[O-])c1ccc(Cl)cc1 (stereo unspecified)	1	·	100	1	82*	-77	15*
O=C(OCCc1cc2ccccc2c(=O)o1)N1CCOCC1	9	-1	2	4	·	-1	·
CCn1c(CNC(=O)c2ccco2)nnc1SCC(=O)Nc1cc(F)ccc1C	3	-1	4	-2	-1	-5	·
O=[N+]([O-])c1cc(-c2ccc(C(=S)N3CCOCC3)o2)ccc1Cl	5	2	2	-1	31*	9	18*
